AI-2 QS mod = modulates the Vibrio harveyi AI-2 quorum sensing system; Vibrio harveyi JMH597 AI-2 luminescence/OD600 ratio, 9 h; active compounds read low; strain lacks LuxN and CqsS sensors; 0 = neutral-control median; activity change, % at 7.5 µM; 300,000 tested, 0.4% active; AID 2094; in the data active = activity change below about -75%, passing the limit was not always enough;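 note: luminescence divided by OD600 gain over 9 h not by final OD600 alone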
HGIII-sPLA2 inh = Blocks human group III sPLA2 activity; Q9NZ20; QFRET BODIPY PC-A2 liposome hydrolysis, fluorescence; inhibition, % at 12.2 µM; 370,000 tested, 0.56% active;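 active = inhibition above mean plus 3 SD of compounds lying within the high and low control bounds, cut at about 19% in these data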
Rin1-Abl PPI inh = blocks binding of human Rin1 to Abl | P00519+Q13671 | TR-FRET Rin1/Abl binding, biochemical | inhibition, % at 7.35 µM | 360,000 tested, 0.4% active | AID 588664; in the data active = inhibition above about 5%, passing the limit was not always enough
ARNT-TACC3 inh = disruptors of human ARNT/TACC3 interaction. inhibition, % at 9.99 µM. Q9Y6A5. AlphaScreen His-ARNT PAS-B/GST-TACC3 binding, luminescence; TACC3 fragment carries E629A point mutation. 390,000 tested, 0.66% active. AID 623870;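 active = mean inhibition of replicates at least 50% and at least half of replicates each reaching 50%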
ARNT Alpha ctr-1 = AlphaScreen artifact in ARNT/TACC3 counter-screen. shares compounds with ARNT-TACC3 inh. His-ARNT PASB-GST AlphaScreen artifact counter-screen, luminescence. AC50, µM (highest dose often 68 µM). 1,200 tested, 50% active. AID 651705;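 active = every separate test run was called active for a drop in luminescence, with AC50 within twice the top valid dose, actives reach about 71 µM in these data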
ARNT Alpha ctr-2 = AlphaScreen artifact flagged for ARNT-TACC3 inhibitors; shares compounds with ARNT-TACC3 inh; Dual-tagged His-ARNT PASB-GST AlphaScreen artifact counter-screen; AID 720564; 45 tested, 70% active; AC50, µM;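 active = luminescence drop, with half-maximal potency fitted within twice the sample's top valid dose, cut at about 70 µM in these data; inactive = the rest, including signal moving the wrong way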
Hits are given with their value; n = inactive; u = inconclusive; x = no result given; + = active, no number. A selection: hits, their analogues and other compounds. The true share with any hit is near 1.5%.

SMILES	AI-2 QS mod	HGIII-sPLA2 inh	Rin1-Abl PPI inh	ARNT-TACC3 inh	ARNT Alpha ctr-1	others
C[C@@H]1CCCCO[C@H](CN(C)S(=O)(=O)c2cccs2)[C@@H](C)CN([C@@H](C)CO)C(=O)c2cc(NC(=O)CCCN(C)C)ccc2O1	x	x	x	n	x
CCOc1ccc2c(c1)c(N=NC(=N)N)c(O)n2C	n	n	n	36.3	n
C[C@@H]1CN([C@H](C)CO)C(=O)c2cc(/C=C/c3ccccc3)cnc2O[C@@H]1CN(C)C(=O)c1cnccn1	x	x	x	n	x
C/C(=N\NC(=O)CCC(=O)N/N=C(\C)c1ccc(C)o1)c1ccc(C)o1	n	n	n	x	x
CC(=O)NC(c1cccs1)c1cc([N+](=O)[O-])c2cccnc2c1O (stereo not drawn)	n	n	17	60	6.9µM
N#Cc1ccc(C(=O)Nc2nnc(-c3ccccn3)o2)cc1	n	n	n	54.4	n
c1ccc2nc(SCc3cn4ccccc4n3)cnc2c1	n	n	n	n	x
Cc1[nH]n(-c2ccccc2)c(=O)c1/C=N/NC(=O)COc1ccccc1[N+](=O)[O-]	n	n	n	59.0	n
CCC(=O)NC(c1ccc(N(C)C)cc1)c1c(O)ccc2ccccc12 (stereo not drawn)	n	n	n	38	54µM
CC(C)NC(=O)N1[C@H](CO)[C@@H]2c3ccccc3NC[C@@H]21	x	x	x	+	n
Cc1ncc(CO)c(/C=N/NC(=O)c2cc(Br)ccc2O)c1O	u	n	n	62	47µM
CC1CCN(S(=O)(=O)c2ccc(C(=O)Nc3nnc(-c4ccccn4)o3)cc2)CC1	n	n	n	n	x	ARNT Alpha ctr-2=n
O=C(NCCCn1ccnc1)C(=O)NCC1OCCN1S(=O)(=O)c1ccc(Cl)cc1 (stereo not drawn)	n	n	n	57.5	70.1µM
CO[C@H]1CN(C)C(=O)c2cc(NC(C)=O)ccc2OC[C@@H](C)N(C(=O)CC2CC2)C[C@@H]1C	x	x	x	n	x
O=C(N/N=C/c1ccc(-c2ccc([N+](=O)[O-])cc2)o1)C(O)c1ccccc1 (stereo not drawn)	n	n	n	n	x
COc1ccc(Cc2nnc(N/N=C(\C)c3ccccc3)[nH]c2=O)cc1OC	n	n	n	47.3	n
C[C@H](CO)N1C[C@H](C)[C@H](CN(C)S(=O)(=O)c2ccc(Cl)cc2)Oc2c(NC(=O)Nc3cccc4ccccc34)cccc2C1=O	x	x	x	n	x
CO[C@H]1CN(C)C(=O)c2cc(NC(=O)C3CCCC3)ccc2OC[C@H](C)N(CC2CC2)C[C@H]1C	x	x	x	n	x
C[C@H]1CCCCO[C@@H](CN(C)S(=O)(=O)c2cn(C)cn2)[C@@H](C)CN([C@@H](C)CO)C(=O)c2cc(NS(=O)(=O)c3cn(C)cn3)ccc2O1	x	x	x	n	x
CCOC(=O)CSc1cccc2cccnc12	n	n	n	56.6	9.31µM
Cc1ccc(S(=O)(=O)N(C)C[C@@H]2Oc3ncc(-c4ccccc4)cc3C(=O)N([C@@H](C)CO)C[C@@H]2C)cc1	x	x	x	n	x
CCC(=O)NC(c1ccc(OC)cc1)c1c(O)ccc2ccccc12 (stereo not drawn)	n	n	n	x	x
Cc1cccc(-n2c(SCC(=O)N3CCCC3)nnc2-c2ccccn2)c1C	n	n	n	x	x
O=C(N[C@H]1CC[C@@H](CCn2cc(-c3ccccn3)nn2)O[C@H]1CO)c1ccccc1	x	x	x	81	33µM
C#CCOCCOCCOCCNc1nc(N2CCN(C(=O)[C@H](CCCCN)n3cc([C@@H](N)CO)nn3)CC2)nc(N2CCN(C(=O)[C@H](Cc3ccc(O)cc3)n3cc([C@@H](N)CC(C)C)nn3)CC2)n1	n	n	n	38.2	n
SMILES	AI-2 QS mod	HGIII-sPLA2 inh	Rin1-Abl PPI inh	ARNT-TACC3 inh	ARNT Alpha ctr-1	others
O=C(C[C@H]1CC[C@H]2[C@@H](COC[C@H](O)CN2CC2CCCCC2)O1)NCC1CC1	x	x	x	n	x
CCOc1cccc(C2C(C#N)=C(N)Oc3cc(C)[nH]c(=O)c32)c1OCC (stereo not drawn)	n	n	n	n	x
O=C(C[C@@H]1CC[C@@H]2[C@H](COC[C@@H](O)CN2Cc2cc(F)ccc2F)O1)N[C@@H]1CCN(Cc2ccccc2)C1	x	x	x	n	x
O=C(COC(=O)c1ccc(O)cc1O)Nc1nnc(-c2ccccc2)o1	n	n	n	60.4	47µM
C[C@@H]1CN([C@H](C)CO)S(=O)(=O)c2ccc(-c3cncnc3)cc2O[C@@H]1CN(C)C(=O)C1CCC1	x	x	x	n	x
c1ccc(N=Nc2ccc3cccccc2-3)cc1	n	n	n	56.8	3.21µM
O=C(Nc1ccc2ccccc2n1)c1cc(-c2ccccc2)on1	x	x	x	x	n
C[C@H](CO)N1C[C@H](C)[C@@H](CN(C)C(=O)Nc2ccc3c(c2)OCO3)Oc2ccc(NC(=O)CCN3CCOCC3)cc2CC1=O	x	x	x	50.5	n
O=S(=O)(c1cccc2cccnc12)N1CCN(Cc2ccc(OCCO)cc2)CC1	x	x	x	64.2	51.4µM
CCOC(=O)CC(NC(=O)Cc1ccc(F)cc1)c1ccccc1Cl (stereo not drawn)	n	n	n	21.6	n
O=C(CCCOc1ccccc1)N1CCN(S(=O)(=O)c2ccc(Cl)cc2)CC1	n	n	n	n	x
C#CCOCCOCCOCCNc1nc(N2CCN(C(=O)[C@H](CC(N)=O)n3cc([C@@H](N)CC(N)=O)nn3)CC2)nc(N2CCN(C(=O)[C@H](CC(N)=O)n3cc([C@@H](N)CC(N)=O)nn3)CC2)n1	x	n	n	45.8	n
COc1ccc(CN(C)C[C@H]2Oc3ccc(NC(=O)Cn4cnnn4)cc3C(=O)N([C@H](C)CO)C[C@@H]2C)cc1	x	x	x	n	x
Cc1nnc(NC(=O)CSc2nnc(CNC(=O)c3ccc(F)cc3)o2)s1	n	n	n	46	n
CN(C)C(=O)[C@@]1(Cc2ccccc2N=[N+]=[N-])N=C(c2ccc(OCCCO)cc2)O[C@H]1c1ccccc1N=[N+]=[N-]	x	x	x	n	x
COc1ccc(NC(=O)N(C)C[C@H]2OCCCC[C@H](C)Oc3ccc(NS(=O)(=O)c4ccc(F)cc4)cc3C(=O)N([C@@H](C)CO)C[C@H]2C)cc1	x	x	x	n	x
CO[C@H]1CN(C)C(=O)c2cc(NS(C)(=O)=O)ccc2OC[C@@H](C)N(C(=O)c2ccc3c(c2)OCO3)C[C@@H]1C	x	x	x	n	x
CCOC(=O)N1CCN(S(=O)(=O)c2ccc(C(=O)Nc3nnc(C4CC4)o3)cc2)CC1	n	n	n	61.2	n
COc1ccc(CCNC(=O)CSCC(=O)Nc2ccccc2)cc1OC	n	n	n	n	x
O=c1[nH]c(SCc2ccccc2[N+](=O)[O-])nc2nc[nH]c12	n	n	n	n	x
NC(N)=N/N=C/c1cc([N+](=O)[O-])ccc1O	n	n	n	n	x
COc1cc2[nH]c(=S)nc(NCc3ccc(C)cc3)c2cc1OC	n	n	n	n	x
CCc1cnc(N2[C@H](CO)[C@@H](c3ccc(C#CC(C)C)cc3)[C@@H]2C#N)s1	x	x	x	n	x
COc1ccc(C2C(C#N)=C(N)Oc3n[nH]c(-c4ccccn4)c32)c(OC)c1OC (stereo not drawn)	n	n	n	60.1	n
O=C(NCCCNCCCNC(=O)c1ccc(/C=N/O)nc1)c1ccc(/C=N/O)nc1	n	n	n	56	66µM
O=C(C1CCN(S(=O)(=O)c2cccc3cccnc23)CC1)N1CCN(Cc2ccccc2)CC1	x	n	n	n	x
CN1CCc2c(sc3c2C(=O)NC(c2ccccn2)N3)C1 (stereo not drawn)	n	n	n	+	68.4µM

Screening data from PubChem.
